# According to PubChem BioAssay AID588475 (Sanford-Burnham Center for Chemical Genomics, 2011):
# “And” between values parts separate entries of the source, which are not always exact repeats. Identical values can stand only once. The campaign covered roughly 350,000 compounds. About 2,100 (0.6%) were called active.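 How the source made its calls: active means inhibition of the ligand-induced calcium signal above about 50% at the single tested concentration (limit read from the data); inactive means the rest.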 Many of the other results were omitted from the sample, so actives are more common in it than they were. Some structures have more than one record in an assay (separate samples or runs), and their calls can disagree.
# Test: blockers of CRF-evoked CRF-R2/CRF-BP calcium response – cell-based, HEK293, calcium dye fluorescence, uHTS, primary screen (AID 588475)
# Settings: CRF-induced calcium fluorescence, at 11.8 µM, stronger effect = higher value
row,Compound,inhibition
1,NC(=O)C1(N2CCCCC2)CCN(C2CC(=O)N(Cc3ccc(N4CCCC4=O)cc3)C2=O)CC1 (stereo unspecified),-8.44% (inactive)
2,O=C(NC(Nc1nc2ccc([N+](=O)[O-])cc2s1)(C(F)(F)F)C(F)(F)F)c1ccccc1,56.4% (active)
3,CCCc1nc(SCC(=O)Nc2ccccc2OC)c2c(=O)n(C)c(=O)n(C)c2n1,-6.56% (inactive)
4,Cc1cccc(CS(=O)(=O)c2ncc(Cl)c(C(=O)Nc3ccc(F)cc3)n2)c1,52.3% (active)
5,Cc1cccc(CSc2nc3c(c(=O)n2C)SCC3)c1,59.8% (active)
6,O=C(COc1ccc(NC(=O)c2ccccc2[N+](=O)[O-])cc1)c1ccc(F)cc1,20.8% (inactive)
7,CCn1c(SCC(=O)NC2CC2)nnc1-c1ccccn1,2.34% (inactive)
8,CNC(=O)/C(=C\C=C\c1ccccc1)NC(=O)c1ccc([N+](=O)[O-])cc1,4.28% (inactive)
9,Cc1nn(-c2ccccc2)c(Cl)c1/C=C/C(=O)c1ccc(O)cc1,57.7% (active)
10,COc1cccc(CNC(=O)CCC2CCCN(C(=O)c3ccc(F)c(Cl)c3)C2)c1 (stereo unspecified),6.37% (inactive)
11,CN(CCOc1ccc(CC2SC(=O)NC2=O)cc1)c1ccccn1 (stereo unspecified),66.6% (active) and 12.6% (inactive)
12,CCCNS(=O)(=O)c1ccc(CCC(=O)N2CCCC2)cc1,0.99% (inactive)
13,COc1cc(C2C(C(=O)Nc3ccc(F)cc3)=C(C)Nc3nc(CCCO)nn32)cc(OC)c1OC (stereo unspecified),5.65% (inactive)
14,COc1cccc(NC(=S)C(C#N)=C2N(C)c3ccccc3N2C)c1,79.1% (active)
15,Clc1ccc(Cl)c(Oc2ccc(Oc3nc(Cl)ccc3Cl)cc2)n1,55.5% (active)
16,CSc1nnc(NC(=O)c2nc(S(=O)(=O)Cc3ccc(C)cc3)ncc2Cl)s1,25.7% (inactive)
17,CN(c1ccc(C(=O)NCCC2=CCCCC2)cc1)S(C)(=O)=O,3.31% (inactive)
18,O=C(N/N=C/c1cc(Br)c(O)c([N+](=O)[O-])c1)C(O)(c1ccccc1)c1ccccc1,4.64% (inactive)
19,C[C@@H]1CN([C@H](C)CO)C(=O)CCCn2nncc2CO[C@@H]1CN(C)C(=O)OCc1ccccc1,-0.52% (inactive)
20,Cc1ccc(C)c(NC(=O)COC(=O)CSc2ccccc2)c1,6.02% (inactive)
21,COCCCNC(=O)C1CCC(CNS(=O)(=O)c2ccc(OC)cc2)CC1 (stereo unspecified),5.65% (inactive)
22,Cc1ccc(NS(=O)(=O)c2cccs2)cc1S(=O)(=O)N1CCCCCC1,122% (active)
23,O[C@H]1CN(Cc2cccs2)[C@@H](c2ccc(Cl)cc2)C[C@@H]1n1cc(C2CC2)nn1,-16.1% (inactive)

row,Compound,inhibition
1,CCOC(=O)C(CC)/C(C)=N\NC(=O)c1cccc(C)c1 (stereo unspecified),89% (active)
2,CCN(CC)CCN(C(=O)c1cc(Cl)sc1Cl)c1nc2cc3c(cc2s1)OCO3,-22.2% (inactive)
3,CCCC(=O)Nc1cc(OCC)c(NC(=O)NC2CCCCC2)cc1OCC,15.3% (inactive)
4,O=C(Nc1c2c(nn1-c1ccccc1)CS(=O)(=O)C2)C1CCCC1,7.96% (inactive)
5,CC1CC(C)CN(C(=O)C2CC(=O)N(c3ccc(F)cc3)C2)C1 (stereo unspecified),-0.72% (inactive)
6,O=C(NCC(=O)N(CC1CCCO1)C(C(=O)NC1CCCCC1)c1ccccc1)c1ccco1 (stereo unspecified),2.38% (inactive)
7,Cc1ccc(/C=N/NC(=S)NC2CCCCC2)o1,-28.4% (inactive)
8,O=C(NC(=S)Nc1ccccc1N1CCCCC1)c1ccc(F)cc1,-90.3% (inactive)
9,O=C(CCCn1c(=O)c2sccc2n(CC(=O)NCC2CCCO2)c1=O)NCc1ccco1 (stereo unspecified),-17.3% (inactive)
10,O=C1/C(=C/c2cccs2)CCc2ccccc21,-1.09% (inactive)
11,O=C(c1nnc(-c2ccc(Cl)cc2)o1)C1CCCC1,1.38% (inactive)
12,O=S(=O)(NCc1ccc2c(c1)OCO2)c1cccc2nsnc12,-14.6% (inactive)
13,CCc1nnc(NC(=O)CSc2nnnn2-c2cccc(C(C)=O)c2)s1,54.4% (active)
14,Cc1ccc(C(=O)c2coc3ccc(O)c(CN(C)C)c23)cc1,-15.4% (inactive)
15,COc1ccc(Cn2c(O)c(/C=C3/C=CC=N3)c(=O)[nH]c2=O)cc1,0.93% (inactive)
16,C=CCOc1ccc(/C=C2\SC(=S)N(CCC(=O)O)C2=O)cc1,53.9% (active)
17,CN(C)c1ccc(/C=C2\NC(=S)N(Cc3ccccc3)C2=O)cc1,-149% (inactive)
18,COc1ccc(SC[C@H](Cc2ccccc2)N2CCN(CCc3ccccc3)CCC2=O)cc1,-0.63% (inactive)
19,CC1C(=O)Nc2ccccc2N1C(=O)c1ccc(F)cc1F (stereo unspecified),16% (inactive)
20,CS(=O)(=O)C1=NN2C(=N)/C(=C\c3ccc(OCCOc4ccccc4)cc3)C(=O)N=C2S1,26.8% (inactive)
21,Cc1cccc(N2CCN(C(=O)c3cnn4c(C(F)F)cc(-c5ccccc5)nc34)CC2)c1C,-11.8% (inactive)
22,CCc1nn(CC(=O)N2CCN(CC)CC2)c(=O)c2cccn12,-5.15% (inactive)
23,O=C(Cc1ccc(Br)cc1)NCCc1ccccc1,-0.6% (inactive)
